An excerpt weighted towards active compounds, which were near 6.1% of everything screened.
D1 PAM: enhances dopamine response at the human D1 receptor; HEK293 TREx D1 cells, calcium flux, dopamine EC20 potentiation; potentiation, % at 10 µM; 360,000 tested, 0.036% active; in the data active = potentiation above about 30%; note: 0% is about no effect
Target sequence (P21728 whole entry, looked up): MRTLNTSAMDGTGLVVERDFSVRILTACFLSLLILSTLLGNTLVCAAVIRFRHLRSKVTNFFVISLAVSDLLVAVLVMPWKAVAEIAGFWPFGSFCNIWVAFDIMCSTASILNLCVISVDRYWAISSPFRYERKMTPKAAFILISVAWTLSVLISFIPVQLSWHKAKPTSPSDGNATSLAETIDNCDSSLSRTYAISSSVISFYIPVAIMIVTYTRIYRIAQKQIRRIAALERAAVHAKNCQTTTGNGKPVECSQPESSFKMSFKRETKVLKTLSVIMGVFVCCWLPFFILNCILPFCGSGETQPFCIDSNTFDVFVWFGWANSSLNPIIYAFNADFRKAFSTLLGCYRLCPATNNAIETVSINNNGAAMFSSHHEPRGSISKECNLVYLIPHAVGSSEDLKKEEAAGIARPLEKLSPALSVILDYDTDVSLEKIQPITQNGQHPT
D1 antagonist: blocks dopamine activation of the human D1 receptor. AID 504652. 360,000 tested, 3.2% active. activity change, negative = inhibition, % at 10 µM. HEK293 TREx D1 cells, calcium flux, dopamine EC80; stronger effect = lower value. P21728; in the data active = activity change below about -30%; note: % is set by controls: 0 for no effect and ±100 for the full control effect
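Calcium flux readout: force-coupled, inducible Hek293 Trex D1 line, cells induced overnight at 30 C with tetracycline, dye-loaded 30–90 min at RT. Antagonism scored against EC80 dopamine challenge given 180 s after compound.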
DRD3 antagonist: blocks the human D3 dopamine receptor; 360,000 tested, 2.5% active; max response, negative = inhibition, %; D3R cells, DiscoveRx beta-arrestin luminescence, antagonist mode; stronger effect = lower value; AID 652054; P35462; in the data active = max response below about -50%; inconclusive = no clear call, values can overlap the other calls; note: % is set by controls: 0 for no effect and ±100 for the full control effect
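Cells expressing the human receptor were seeded at 1500 cells/well, incubated overnight at 37 degrees C in 5% CO2, then exposed to library compounds with dopamine controls for 90 minutes at 37 degrees C before luminescent detection.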
D1 ag: agonists of human D1 dopamine receptor; P21728; HEK293 T-REx D1 cells, calcium flux, agonist mode; activation, % at 2 µM; 360,000 tested, 1% active; AID 504660; in the data active = activation above about 30%; note: 0% is about no effect
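Agonism was scored from calcium flux recorded over 180 s (1 read/s) after pintool compound addition, following a 10-cycle baseline. Cells were inducible force-coupled HEK293 TREx D1, plated overnight at 30 C and loaded with no-wash calcium dye.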
ERG-DNA inh: inhibitors of human ERG Ets domain-DNA interaction; P11308; fluorescence polarization, His-ERG Ets domain / labelled DNA; Potency, µM (titrated, usually from 76.9 µM), inactives show top-dose FP activity, negative = inhibition, usual class: inhibitors; 370,000 tested, 0.028% active; AID 624246; active = well fitted inhibition curve with a large enough effect in the polarisation, with a control signal flat; inconclusive = small, poorly fitted or top-dose-only effect, or effect the other way, or a change in a side signal; inactive = no such curve, though single readings can be large or run the other way; the % refers to the polarisation;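 note: polarization taken with two DNA probes labelled with fluorescein and Texas red; potency is the fitted concentration of half-maximal effect; % of control where 0% means no effect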
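His-tagged ERG Ets domain (1 uM in the protein solution; 300mM KCl, 50mM Tris-HCl, 1mM EDTA, 1mM DTT, pH 7.5) received compound, then a probe mix of 5 nM fluorescein-DNA and 100nM Texas-615-DNA. Fluorescence polarization was read for both dyes.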
D3 ag: D3 dopamine receptor (human) agonism. D3R DiscoveRx beta-arrestin cells, luminescence, 90 min. max activation, %. 410,000 tested, 0.58% active. P35462; in the data active = max activation above about 30%; note: 0% is about no effect
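Agonist-mode cell screen: cells plated at 1500/well and incubated overnight at 37 °C, then exposed to library compounds for 90 min at 37 °C. Detection reagent was added for 30–60 min at room temperature, and luminescence was read.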
Numbers without * were called inactive.

Results for CCc1cc(=O)oc2c(C)c(OCC(=O)NCCCn3ccnc3)ccc12 ?
D1 PAM: -1; D1 antagonist: 13; DRD3 antagonist: 13; D1 ag: 2; ERG-DNA inh: 4%; D3 ag: 5

What do the screens show for `CC(=O)c1c(N=CN(C)C)nc(C)nc1-c1ccccc1`?
D1 PAM: -3; D1 antagonist: 17; DRD3 antagonist: 10; D1 ag: 0; ERG-DNA inh: 4%; D3 ag: -1

What do the screens show for `Cc1cc(C(=O)NC2CCCCC2)c(C)o1`?
D1 PAM: 1; D1 antagonist: 5; DRD3 antagonist: 6; D1 ag: 0; D3 ag: 5

What do the screens show for `Cn1ccsc1=NC(=O)c1ccccc1OC(F)F`?
D1 PAM: -8; D1 antagonist: -36*; DRD3 antagonist: 11; D1 ag: 0; ERG-DNA inh: -5%; D3 ag: 1

Results for Nc1c(C(=O)Nc2nccs2)sc2nc(-c3cccs3)cc(C(F)(F)F)c12 ?
D1 PAM: 0; D1 antagonist: 5; DRD3 antagonist: 17; D1 ag: 116*; ERG-DNA inh: -21%; D3 ag: -4

How did CCNS(=O)(=O)c1ccc(NC(=O)Nc2cc(C)ccc2OC)cc1 do in these assays?
D1 PAM: -17; D1 antagonist: -37*; DRD3 antagonist: 2; D1 ag: 1; ERG-DNA inh: 3%; D3 ag: 1

How did CCOc1cccc2c1OC1(C)CC2NC(=O)N1c1cccc(F)c1 (stereo not given) do in these assays?
D1 PAM: -7; D1 antagonist: 5; DRD3 antagonist: -51*; D1 ag: 1; ERG-DNA inh: 1%; D3 ag: 5

How did O=c1[nH]c2ccccc2nc1/C=C/c1ccc(F)cc1 do in these assays?
D1 PAM: -5; D1 antagonist: -9; DRD3 antagonist: 3; D1 ag: 35*; ERG-DNA inh: 45%; D3 ag: 5

How did COc1ccc(NC(=O)CSc2nc3[nH]ncc3c(=O)[nH]2)cc1OC do in these assays?
D1 PAM: 0; D1 antagonist: 20; DRD3 antagonist: 6; D1 ag: 5; ERG-DNA inh: 13%; D3 ag: 9

What do the screens show for `COP(=O)(OC)c1nc(-c2ccc([N+](=O)[O-])cc2)oc1N1CCCCC1`?
D1 PAM: -6; D1 antagonist: -3; DRD3 antagonist: 14; D1 ag: 49*; ERG-DNA inh: 1%; D3 ag: 1

What do the screens show for `Cc1nnc(N=c2ssnc2Cl)o1`?
D1 PAM: 9; DRD3 antagonist: -83*; D1 ag: -4; ERG-DNA inh: 13%; D3 ag: -86

What do the screens show for `CC(C)(C)c1ccccc1NC(=O)c1cnn2c(C(F)F)cc(-c3ccccc3)nc12`?
D1 PAM: -3; D1 antagonist: -8; D1 ag: 0; ERG-DNA inh: 3%; D3 ag: 4

What do the screens show for `COc1ccc2c(c1)Sc1ccccc1N2CCN(C)C`?
D1 PAM: -11; D1 antagonist: -16; DRD3 antagonist: -81*; D1 ag: 16; ERG-DNA inh: 3%; D3 ag: -20

What do the screens show for `CCCC(=O)OCCNc1cc(SCCC(=O)OC)c2nonc2c1[N+](=O)[O-]`?
D1 PAM: 10; D1 antagonist: 8; DRD3 antagonist: 3; D1 ag: 2; ERG-DNA inh: -12%; D3 ag: -1

Results for Cc1ccc(Nc2ncnc3c2nnn3Cc2ccccc2)cc1 ?
D1 PAM: 0; D1 antagonist: 7; DRD3 antagonist: 5; D1 ag: 4; ERG-DNA inh: -2%; D3 ag: 30*

How did Cc1c(C(=O)NCc2cccc(Cl)c2)sc2nc3n(c(=O)c12)CCCC3 do in these assays?
D1 PAM: -1; D1 antagonist: -16; D1 ag: 32*; ERG-DNA inh: inconclusive; D3 ag: 8

What do the screens show for `CC(C)C[C@H]1COc2cc(N3CCN(Cc4ccccc4F)CC3)ccc2S(=O)(=O)N1`?
DRD3 antagonist: -66*; D3 ag: -9

How did COc1cccc(N2CCN(S(=O)(=O)c3cccc4cccnc34)CC2)c1 do in these assays?
D1 PAM: 3; D1 antagonist: -7; DRD3 antagonist: -8; D1 ag: 6; ERG-DNA inh: 1%; D3 ag: 0

Results for O=C(C=Cc1ccccc1)CC(c1ccccc1)N1CCOCC1 (stereo not given) ?
DRD3 antagonist: -72*; ERG-DNA inh: 0%; D3 ag: -21

What do the screens show for `O=C(c1ccc2c(c1)OCO2)N1CCC(Cc2ccccc2)CC1`?
D1 PAM: -5; D1 antagonist: -40*; DRD3 antagonist: -12; D1 ag: 7; ERG-DNA inh: inconclusive; D3 ag: -8

How did COC(=O)Cc1ccc(OC2(C)CCN(Cc3ccccc3)C2)cc1 (stereo not given) do in these assays?
DRD3 antagonist: -89*; D3 ag: -12

How did Cc1ccc(-c2cc(C(=O)NCc3cccs3)no2)cc1 do in these assays?
D1 PAM: -8; D1 antagonist: -6; DRD3 antagonist: -11; D1 ag: 4; ERG-DNA inh: 13%; D3 ag: 0

How did CCC[C@@H](CN1CCC[C@H]1CN1C(N)=NC[C@H]1CC(C)C)N1C[C@@H]([C@H](C)CC)N(CCc2ccc(Cl)c(Cl)c2)C1=N do in these assays?
DRD3 antagonist: inconclusive; ERG-DNA inh: 4%; D3 ag: -37

Results for Cc1ccc(C(=O)N2CC=C(c3ccccc3)CC2)o1 ?
D1 PAM: -2; D1 antagonist: -6; DRD3 antagonist: -8; D1 ag: 0; ERG-DNA inh: 1%; D3 ag: -4

How did O=C(NC1CCCC1)c1cccc(S(=O)(=O)N2CCOCC2)c1 do in these assays?
D1 PAM: -3; D1 antagonist: 4; DRD3 antagonist: 14; D1 ag: 7; ERG-DNA inh: 0%; D3 ag: 2

Results for Oc1ccc(C(=S)N2CCN(Cc3ccccc3)CC2)cc1 ?
D1 PAM: -3; D1 antagonist: -12; DRD3 antagonist: -7; D1 ag: 4; ERG-DNA inh: 2%; D3 ag: -6

High-throughput results from PubChem BioAssay.
